About 14,000 (4.5%) of roughly 310,000 compounds showed an effect of 50% or more. The effect is printed as a negative number. The full list was thinned out, with strong results kept by preference.
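Also: peak tail current of the secondary pulse compared with the same well before compound.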

In this assay the target is human ether-à-go-go-related gene (hERG) potassium channel (human, UniProt Q12809). In words: primary screen, population patch clamp on CHO cells stably expressing hERG; higher = less effect of the substance.
Chain of human ether-à-go-go-related gene (hERG) potassium channel (Q12809 whole entry, looked up): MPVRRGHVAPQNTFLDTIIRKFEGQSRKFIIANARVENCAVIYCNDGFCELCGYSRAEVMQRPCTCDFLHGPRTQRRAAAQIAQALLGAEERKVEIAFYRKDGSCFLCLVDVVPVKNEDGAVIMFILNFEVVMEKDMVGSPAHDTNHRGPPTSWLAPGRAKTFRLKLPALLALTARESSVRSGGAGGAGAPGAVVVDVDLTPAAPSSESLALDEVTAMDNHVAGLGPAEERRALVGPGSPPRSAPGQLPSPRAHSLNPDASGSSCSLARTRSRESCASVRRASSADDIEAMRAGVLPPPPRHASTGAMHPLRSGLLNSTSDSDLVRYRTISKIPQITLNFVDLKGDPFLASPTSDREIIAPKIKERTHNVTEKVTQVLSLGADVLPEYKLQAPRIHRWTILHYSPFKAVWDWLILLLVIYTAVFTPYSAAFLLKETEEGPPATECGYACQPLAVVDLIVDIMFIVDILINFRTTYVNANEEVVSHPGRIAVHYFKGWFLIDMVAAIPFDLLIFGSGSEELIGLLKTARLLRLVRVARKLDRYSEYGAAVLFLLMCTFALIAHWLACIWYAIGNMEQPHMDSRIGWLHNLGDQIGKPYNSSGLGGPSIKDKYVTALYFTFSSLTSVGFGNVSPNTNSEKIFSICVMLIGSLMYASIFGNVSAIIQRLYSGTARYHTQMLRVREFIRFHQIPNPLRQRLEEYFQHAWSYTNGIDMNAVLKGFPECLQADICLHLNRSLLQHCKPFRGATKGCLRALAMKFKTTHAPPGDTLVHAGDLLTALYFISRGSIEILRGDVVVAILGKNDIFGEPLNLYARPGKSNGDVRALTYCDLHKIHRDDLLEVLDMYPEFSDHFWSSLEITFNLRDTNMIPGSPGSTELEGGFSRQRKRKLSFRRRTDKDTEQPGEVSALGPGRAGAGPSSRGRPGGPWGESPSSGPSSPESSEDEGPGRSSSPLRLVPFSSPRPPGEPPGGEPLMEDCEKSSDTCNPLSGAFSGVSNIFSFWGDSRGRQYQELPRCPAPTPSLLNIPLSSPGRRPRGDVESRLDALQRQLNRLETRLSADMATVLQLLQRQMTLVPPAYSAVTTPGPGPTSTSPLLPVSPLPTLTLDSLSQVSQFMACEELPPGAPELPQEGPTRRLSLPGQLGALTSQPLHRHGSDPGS
Consider `O=C1NCN(c2ccccc2)C12CCN(c1nnnn1-c1ccccc1)CC2`, for which the “hERG current change (%, negative = inhibition) at 10uM” value is listed as -11.7%.

`CCN(CC)CCC(c1ccc(OC)cc1)c1c(O)cc(OC)cc1OC` (stereo not shown): the “hERG current change (%, negative = inhibition) at 10uM” value is recorded as -66.4%. On to `Cc1ccc(OCC(=O)NCCO)c(Br)c1`, for which the “hERG current change (%, negative = inhibition) at 10uM” value is reported as 14.3%. For `Oc1ccccc1N1CCN(C(c2ccccc2)c2ccccc2)CC1`, the “hERG current change (%, negative = inhibition) at 10uM” value is 12.6%. Consider `CCN(CC(=O)Nc1ccc(NC(C)=O)cc1)C(=O)CC1OC(=O)c2ccccc21` (stereo not shown), for which the “hERG current change (%, negative = inhibition) at 10uM” value is given as 5.6%.

For the compound `CC(C(=O)Nc1cccc(S(=O)(=O)N2CCOCC2)c1)N1CCN(C/C=C/c2ccccc2)CC1` (stereo not shown), the “hERG current change (%, negative = inhibition) at 10uM” value is given as -75%. As for `O=C(Nc1ccccc1N1CCOCC1)c1ccc([N+](=O)[O-])o1`, the “hERG current change (%, negative = inhibition) at 10uM” value is given as -17.9%. With `CCOC(=O)c1ccccc1NC(=S)N1CC(C)CC(C)C1` (stereo not shown) the figure was -7.45%; with `O=C(NCC1OCCCN1S(=O)(=O)c1ccc(F)cc1)C(=O)NC1CCCC1` (stereo not shown), -15.8%; with `COC(=O)C(C)n1cnc2c(nnn2-c2ccc(C)cc2)c1=O` (stereo not shown), -10.6%. As for `COc1ccc(CCC(C)NCC(C)c2ccccc2)cc1` (stereo not shown), the “hERG current change (%, negative = inhibition) at 10uM” value is reported as -48.3%. Regarding `CC(C)CCN(C(=O)C1CSC2(C)CCC(=O)N12)c1c(N)n(Cc2ccccc2)c(=O)[nH]c1=O` (stereo not shown), the “hERG current change (%, negative = inhibition) at 10uM” value is listed as 6.21%.

In the case of `CCOC(=O)N1CCN(C(=O)/C(=C/c2ccc(F)cc2)NC(=O)c2ccccc2)CC1`, the “hERG current change (%, negative = inhibition) at 10uM” value stood at -48.5%.

Take `COc1ccccc1N1CCN(C(=O)CN2C(=O)c3cccc4cccc(c34)C2=O)CC1`: the “hERG current change (%, negative = inhibition) at 10uM” value is 16.9%.

As for `CCOc1ccc(NC(=O)CSc2ccc3nnc(-c4ccccn4)n3n2)cc1`, the “hERG current change (%, negative = inhibition) at 10uM” value was -54.3%.

Turning to `Cc1ccc(NC(=S)N(CCCN2CCOCC2)Cc2cccnc2)cc1C`, the “hERG current change (%, negative = inhibition) at 10uM” value was 7.44%.

As for `Cc1cc(N2CCN(Cc3ccc4c(c3)OCO4)CC2)n2ncnc2n1`, the “hERG current change (%, negative = inhibition) at 10uM” value is reported as 7.64%. `COc1ccc(-c2nnc(-c3ccc(N)cc3)o2)cc1`: the “hERG current change (%, negative = inhibition) at 10uM” value is given as -5.64%. For `COc1ccccc1N1CCN(Cc2ccc(F)cc2)CC1`, the “hERG current change (%, negative = inhibition) at 10uM” value stood at -14.7%. For `CCC(C)N(CC(=O)NCc1ccc(OC)cc1)C(=O)c1csnn1` (stereo not shown), the “hERG current change (%, negative = inhibition) at 10uM” value is recorded as -18.3%. In the case of `CN(Cc1c(F)cccc1Cl)S(=O)(=O)c1cccs1` it was -19.8%; in that of `CCSc1nnc(NC(=O)C2CCCCC2C(=O)OCC(F)(F)C(F)F)s1` (stereo not shown), 17.9%; in that of `CC(C)NC(=O)CSc1nnc(COc2ccccc2Cl)o1`, 9.76%. `Cc1sc2ncn(CC(=O)N3CCN(c4ccc(F)cc4)CC3)c(=O)c2c1S(=O)(=O)N1CCOCC1`: the “hERG current change (%, negative = inhibition) at 10uM” value is reported as -64.3%. With `CN(C)NC(=S)Nc1ccc(S(=O)(=O)N2CCCCC2)cc1` the figure was -5.26%; with `COc1ccc(C(=O)N(C)CCCC2CCCC2)cc1OC1CCN(C(C)C)CC1`, -68.4%. In the case of `CCC(CC)C1C(C#N)=C(N)Oc2cc(C)oc(=O)c21` (stereo not shown), the “hERG current change (%, negative = inhibition) at 10uM” value is recorded as -12.7%. For `COc1ccccc1N1CCN(Cc2ccc(OC)c(OC)c2OC)CC1`, the “hERG current change (%, negative = inhibition) at 10uM” value is given as -35.8%.

Regarding `CC(=O)Nc1ccc(NC(=O)c2ccc([N+](=O)[O-])cc2Cl)cc1`, the “hERG current change (%, negative = inhibition) at 10uM” value is reported as 6.15%. As for `Cc1ccc(-n2ncc3c2CCCC3NC(=O)c2ccoc2)cc1C` (stereo not shown), the “hERG current change (%, negative = inhibition) at 10uM” value is on record as -79.2%. With `Cn1c(CN2CCOCC2)nnc1SCC(=O)NC1CCCCC1` the figure was 17.7%.

Consider `CN1CCC(OC(=O)COc2ccccc2)CC1.Cl`, for which the “hERG current change (%, negative = inhibition) at 10uM” value is 15.1%. Take `O=C(CSc1cccc[n+]1[O-])Nc1ccc2c(c1)OCO2`: the “hERG current change (%, negative = inhibition) at 10uM” value is recorded as 6.96%. Regarding `CCOC(=O)N1CCN(C(=O)c2cc(COc3ccc(F)cc3F)on2)CC1`, the “hERG current change (%, negative = inhibition) at 10uM” value is -17.1%. In the case of `CC(=O)c1cccc(NS(=O)(=O)c2ccc3c(c2)oc(=O)n3C)c1` it was -6.14%; in that of `CCOC(=O)N1CCN(S(=O)(=O)Cc2ccccc2)CC1`, 15.5%. For `CCCN(CCC)CCNC(=O)c1cc2c(-c3ccc(Cl)cc3)nn(C)c2s1`, the “hERG current change (%, negative = inhibition) at 10uM” value is listed as -65.6%.

Regarding `CC(C)CN1CCN(Cc2ccc(C(F)(F)F)cc2)CC1CCO` (stereo not shown), the “hERG current change (%, negative = inhibition) at 10uM” value is listed as -56.6%. As to `Cc1ccc(-c2noc(-c3ccccc3C(=O)N3CCN(C)CC3)n2)cc1`, the “hERG current change (%, negative = inhibition) at 10uM” value is given as -51.2%. With `C#CCOCCOCCOCCNc1nc(N2CCN(C(=O)[C@H]([C@@H](C)CC)n3cc([C@@H](N)Cc4ccc(O)cc4)nn3)CC2)nc(N2CCN(C(=O)[C@H]([C@@H](C)CC)n3cc([C@@H](N)CC(C)C)nn3)CC2)n1.Cl` the figure was 0.378%; with `CCc1ccccc1NC(=O)CC(NCc1ccccc1)C(=O)O` (stereo not shown), 22.5%; with `O=C1c2cccc3cccc(c23)C(=O)N1CCCN1CCN(c2ccc(F)cc2)CC1`, -69.2%. `CN(C)CC(O)COc1cccc(OCC(O)CN(C)C)c1.Cl` (stereo not shown): the “hERG current change (%, negative = inhibition) at 10uM” value is 11.8%. For `Cc1ccc(Nc2ncc(C(=O)NCCCN3CCN(C)CC3)c3ccccc23)cc1Cl`, the “hERG current change (%, negative = inhibition) at 10uM” value is listed as -61.1%. On to `COc1ccc(NC(=O)c2ccccc2NC(=O)C2CC=CCC2C(=O)O)cc1` (stereo not shown), for which the “hERG current change (%, negative = inhibition) at 10uM” value is listed as 15.6%. For `O=c1c2ccccc2oc2cc(NCCCn3ccnc3)ccc12`, the “hERG current change (%, negative = inhibition) at 10uM” value is on record as -60.9%. For the compound `COc1ccc(C(=O)N/C(=C\c2cn(S(=O)(=O)N(C)C)c3ccccc23)C(=O)N2CCOCC2)cc1`, the “hERG current change (%, negative = inhibition) at 10uM” value was found to be -47%. In the case of `CSCCC(NC(=O)c1ccccc1)C(=O)N(C)CC(=O)Nc1ccc(N2CCOCC2)cc1` (stereo not shown) it was 5.72%; in that of `Cc1oc(-c2ccccc2Cl)nc1CSCC(=O)N1CCCC1`, -19.9%.

With `O=C(c1cc(=O)[nH]c2ccccc12)N1CCN(c2ccc([N+](=O)[O-])cc2)CC1`, the “hERG current change (%, negative = inhibition) at 10uM” value is -65.1%.

Turning to `Cc1cc(C(=O)N(C)C2CCCCC2)no1`, the “hERG current change (%, negative = inhibition) at 10uM” value is recorded as 11.7%. Turning to `N#Cc1ccccc1NC(=O)CN1CCOCC1`, the “hERG current change (%, negative = inhibition) at 10uM” value is recorded as 13.4%. With `COc1ccc(CC(=O)N/N=C(/C)CC(=O)N(C)c2ccccc2)cc1` the figure was 9.63%.

In the case of `O=C(Nc1ccc(Cl)cc1)C1CCCN(C2=NS(=O)(=O)c3ccccc32)C1` (stereo not shown), the “hERG current change (%, negative = inhibition) at 10uM” value is -60%.

For `COc1cc2occc2c2oc(=O)ccc12`, the “hERG current change (%, negative = inhibition) at 10uM” value worked out at 0.24%.

Turning to `CCN(CC)CCn1c(=N)n(CC(O)c2ccc(OC)c(OC)c2)c2ccccc21.Cl` (stereo not shown), the “hERG current change (%, negative = inhibition) at 10uM” value is 14.4%. `CCOCCCNC(=O)C(c1ccc(Cl)cc1)N1CCN(C(=O)c2ccco2)CC1` (stereo not shown): the “hERG current change (%, negative = inhibition) at 10uM” value is -0.366%. As to `Cn1c(SCC(=O)NCCN2C(=O)CSC2=O)nc2ccccc2c1=O`, the “hERG current change (%, negative = inhibition) at 10uM” value is -2.05%. With `NC(=O)c1ccsc1NC(=O)CS(=O)(=O)c1ccc(F)cc1`, the “hERG current change (%, negative = inhibition) at 10uM” value is on record as -68.2%.

Turning to `Cc1cccc(N2CCN(CC(=O)NCc3ccc(Cl)cc3)CC2)c1C`, the “hERG current change (%, negative = inhibition) at 10uM” value is -29.2%. For `O=C(NC1CC1)c1ccc(F)cc1Cl`, the “hERG current change (%, negative = inhibition) at 10uM” value is 21%. Regarding `Cc1ccc(S(=O)(=O)N2CCOC23CCN(C(=O)c2ccc(Cl)cc2Cl)CC3)cc1`, the “hERG current change (%, negative = inhibition) at 10uM” value is on record as -48.1%. As to `COc1ccc(S(=O)(=O)N2CCOCC2)cc1C(=O)Nc1cc(C)on1`, the “hERG current change (%, negative = inhibition) at 10uM” value is given as 2.19%. Take `O=C(COc1ccccc1)NC1CCSc2ccccc21` (stereo not shown): the “hERG current change (%, negative = inhibition) at 10uM” value is listed as 0.0355%. As for `OCCCNC(=S)Nc1ccc(Oc2ccccc2)cc1`, the “hERG current change (%, negative = inhibition) at 10uM” value is given as 1.06%. As for `COC(=O)c1ccccc1NC(=S)N1CCN(C2CCCCC2)CC1`, the “hERG current change (%, negative = inhibition) at 10uM” value worked out at -22.4%. As to `Cc1oc(-c2ccccc2F)nc1CS(=O)(=O)CC(=O)NCc1ccccc1Cl`, the “hERG current change (%, negative = inhibition) at 10uM” value is given as -17.9%. `O=C(c1ccc(-c2ccccc2)cc1)N1CCN(c2ccccc2F)CC1`: the “hERG current change (%, negative = inhibition) at 10uM” value was 7.96%. In the case of `c1ccc(OCCCCN2CCCCC2)cc1`, the “hERG current change (%, negative = inhibition) at 10uM” value amounted to 1.35%.

Turning to `O=C(COc1ccc(S(=O)(=O)NC2CCCCC2)cc1)NCCC1=CCCCC1`, the “hERG current change (%, negative = inhibition) at 10uM” value is 2.33%.

Take `CN(C)CCCN(C(=O)c1ccc(S(=O)(=O)N(C)C)cc1)c1nc2cc3c(cc2s1)OCO3.Cl`: the “hERG current change (%, negative = inhibition) at 10uM” value is 15.5%. On to `O/N=C/c1cc2ccccc2n1Cc1ccccc1F`, for which the “hERG current change (%, negative = inhibition) at 10uM” value was 13.6%. `Cc1ccc(C(=O)N/C(=C/c2cccs2)C(=O)N2CCCCC2)cc1`: the “hERG current change (%, negative = inhibition) at 10uM” value is given as -35.4%. As to `CC(C)Cc1ccc(CN2CCCC(NC(=O)CCN3CCCO3)C2)cc1` (stereo not shown), the “hERG current change (%, negative = inhibition) at 10uM” value worked out at -43.4%.

In the case of `CCOC(=O)C1CCN(CCCSc2ccc(Cl)cc2)CC1.Cl`, the “hERG current change (%, negative = inhibition) at 10uM” value is given as -72.7%. Turning to `O=C(C1Cc2ccccc2CN1S(=O)(=O)c1ccc(F)cc1)N1CCOCC1` (stereo not shown), the “hERG current change (%, negative = inhibition) at 10uM” value was found to be -18%. For the compound `Cc1nc(CN2CCN(C(=O)c3ccc(C(C)(C)C)cc3)CC2)cs1.Cl`, the “hERG current change (%, negative = inhibition) at 10uM” value is recorded as -3.25%.

Take `Cc1cccc(CN2CCC(CNC(=O)Cn3ncc4c([nH]c5ccccc54)c3=O)CC2)c1`: the “hERG current change (%, negative = inhibition) at 10uM” value amounted to -23.1%. On to `O=[n+]1c2c(n([O-])c3cc(F)c(F)cc31)CCCC2`, for which the “hERG current change (%, negative = inhibition) at 10uM” value is given as 10.2%.

Consider `COc1cc(C(CC(=O)Nc2ccc(Cl)cn2)N2Cc3ccccc3C2=O)cc(OC)c1OC` (stereo not shown), for which the “hERG current change (%, negative = inhibition) at 10uM” value is recorded as -68.1%. Regarding `COc1cc(Cl)c(CC(=O)c2c[nH]c3ccccc23)cc1OC`, the “hERG current change (%, negative = inhibition) at 10uM” value is 15.9%. For the compound `CC(=O)Nc1ccc(Oc2ccc(NC(C)=O)c(NC(C)=O)c2)cc1`, the “hERG current change (%, negative = inhibition) at 10uM” value was 1.5%.
